# Values joined by “and” are separate entries in the source; they are usually repeats but may differ in a detail not shown here. Equal values may be shown once. Compounds without any hit were thinned out: in the full panel of roughly 83,000, 20% have a hit.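 Percent growth is the endpoint: 0 to 100 indicates growth inhibition (40 means 60% inhibition), 0 means no net growth, and negative values indicate cell death.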 A number with no mark means an inactive call. Active and inactive are the calls of the source.
# Tested on: MCF7 breast
# Experiment: NCI-60 one-dose screen, 48 h (100 = growth as untreated, 0 = no growth, -100 = all killed)
# Conditions: 1 µM
# Protocol: Growth inhibition of the MCF7 human tumor cell line is measured as a screen for anti-cancer activity. Cells are grown in 96 well plates and exposed to the test compound for 48 hours. Compounds are tested at a single concentration, which is 10^-5 M for most compounds. The reported endpoint is percent growth (GI% or GIPRCNT), where numbers from 0 - 100% represent growth inhibition, and numbers from -100% - 0 represent cell death. For example, a value of 40 represents 60% growth inhibition. A value of 0 means no net growth occurred over the course of the experiment. A value of -40 indicates 40% of cells at the beginning of the experiment died by the end of the experiment. A value of -100 means all cells are dead at the end of the experiment.
# NCI-60 Human Tumor Cell Lines Screen was performed using the standard one-dose NCI protocol, which is described in more detail at https://dtp.cancer.gov/discovery_development/nci-60/default.htm.
# Compounds with GIPRCNT values below 10 were considered active. Activity score was based on GIPRCNT using the following formula: […]
# Score is 0 for GIPRCNT values of 100 or above, 50 for GIPRCNT values of 0, and 100 for GIPRCNT values of -100.
row,Compound,growth
1,CC/C(=C(/c1ccc(O)cc1)c1ccc(OCCN(C)C(=O)COCCOCCNC(=O)Cc2ccc3c(c2)CN([C@@H]2CCC(=O)NC2=O)C3=O)cc1)c1ccccc1,36.1%
2,CC/C(=C(/c1ccc(O)cc1)c1ccc(OCCN(C)C(=O)COCCOCCNC(=O)c2ccc3c(c2)CN([C@@H]2CCC(=O)NC2=O)C3=O)cc1)c1ccccc1,26.3%

# Same assay, conditions: 10 µM
row,Compound,growth
1,CC/C(=C(/c1ccc(O)cc1)c1ccc(OCCN(C)C(=O)COCCOCCNC(=O)Cc2ccc3c(c2)CN([C@@H]2CCC(=O)NC2=O)C3=O)cc1)c1ccccc1,19.6%
2,CC/C(=C(/c1ccc(O)cc1)c1ccc(OCCN(C)C(=O)COCCOCCNC(=O)c2ccc3c(c2)CN([C@@H]2CCC(=O)NC2=O)C3=O)cc1)c1ccccc1,18.9%

# Same assay, conditions: 10 µM unless noted
row,Compound,growth
1,COc1ccc([C@H]2C(C(=O)c3ccc(Cl)cc3)C3(N[C@@H]2c2ccccc2)C(=O)Nc2ccccc23)cc1 (stereo not given in full),7.51% (active)
2,ClC(Cn1ncc2c(Nc3cccc(Br)c3)nc(SCCN3CCOCC3)nc21)c1ccc(Br)cc1 (stereo not given),-5.44% (active)
3,Clc1ccccc1Nc1nnc(-c2c[nH]c3ccccc23)o1,14.9%
4,O=C1C=CC(=CC=C2N(Cc3ccc4ccccc4c3)c3ccccc3N2Cc2ccc3ccccc3c2)C=C1,15.7% and 14.1%
5,Cc1cccc(NCC(=O)N2CCN(c3ncnc4c3cnn4-c3ccccc3)CC2)c1,45.6%
6,COC(=O)c1cc(C(=O)C(C)(C)C)n2c3ccccc3c3ccccc3c12,86.2%
7,O=C1CCC(N2C(=O)c3cccc(NCCOCCOCCOCCC(=O)NCCCC(=O)NC(c4ccc5c(c4)OCO5)c4cc(Cl)c5cccnc5c4O)c3C2=O)C(=O)C1 (stereo not given),10.9%
8,O=C(CSc1nc2sc3c(c2c(=O)n1-c1ccc(Cl)cc1)CCCC3)N/N=C/C=C/c1ccccc1,12.6%
9,O=C(Cc1c(-c2ccccc2[N+](=O)[O-])n(-c2ncnc3c2c(-c2ccccc2)c(-c2ccccc2)n3Cc2ccccc2)[nH]c1=O)c1ccc(Cl)c(Cl)c1,11.9%
10,Cn1cc(-c2cc(N)n3nc(-c4c[nH]c5ccccc45)cc3n2)c2cc(Cl)ccc21,-70.3% (active)
11,N/C(=N\c1nc2ccccc2s1)NC(=O)Nc1ccccc1[N+](=O)[O-],12.8%
12,CN1CCc2c(sc3ncnc(N/N=C/c4cccc(Cl)c4Cl)c23)C1,-39.1% (active)
13,COc1ccc(/C=C/c2nc3ccccc3c(=O)n2CC(=O)Nc2ccccc2)cc1,54.9%
14,CN(C)c1nc(NCCNS(=O)(=O)c2ccc(C3=Nc4c(N)nc(N)nc4NC(c4ccc(C(F)(F)F)cc4)C3)cc2)nc(N2CCOCC2)n1 (stereo not given),21.8%
15,CCCCNC(=S)Nc1ccc(OCc2nc3ccc(Cl)cc3[nH]2)cc1,6.29% (active)
16,O=C1Nc2ccccc2/C1=C/C(=O)c1cc2ccccc2oc1=O,53.3%
17,CCOc1ccccc1NC(=O)N/C(N)=N/c1nc2ccccc2s1,11%
18,O=C(CSc1nc2sc3c(c2c(=O)n1-c1ccc(Cl)cc1)CCCC3)NNC(=O)c1ccc(Br)cc1,54.1%

row,Compound,growth
1,CN1CCN(C(=O)CCN(C(=O)Oc2cc3c(c4ccccc24)[C@H](CCl)CN3C(=O)c2cc3cc(OCCCN4CCC4)ccc3[nH]2)[C@H]2CCSSC2)CC1,-67.4% (active)
2,C=CC(=O)N1CCN(c2ccc3nc4c(nc3c2C(F)(F)F)C(=O)c2ncccc2C4=O)CC1,-66.8% (active)
3,Nc1nn2c(-c3cc4cc(Br)ccc4oc3=O)ccnc2c1N=Nc1ccc(S(N)(=O)=O)cc1,71.4%
4,Cc1ccc(Cl)cc1NC(=O)Nc1nc2ccc([N+](=O)[O-])cc2s1,0.201% (active)
5,OCCn1cc(-c2nc3ccc4[nH]ncc4c3c3c2CCCC3)cn1,39.3%
6,COc1cc(CNC(=O)C[C@H](C)CCC=C(C)C)ccc1OCc1cn(-c2ccc(Cl)c(Cl)c2)nn1,49.6%
7,N#Cc1ccc(C(=O)CSc2nc3c(c(Nc4ccc(S(N)(=O)=O)cc4)n2)CCC3)cc1,19.2%
8,COc1cc(CNC(=O)C[C@H](C)CCC=C(C)C)ccc1OCc1cn(-c2cccc(C(F)(F)F)c2)nn1,56.8%
9,COc1c(B(O)O)cccc1-c1nc2ccc3cn[nH]c3c2c2c1CCCC2,60.5%
10,Nc1ccc(-c2ccc3ncnc(N4CCc5cc(F)c(Cl)cc54)c3c2)cn1,8.53% (active)
11,COc1ccc2ccccc2c1/C=C1\SC(=Nc2ccc(O)cc2)NC1=O,9.63% (active)
12,COc1cc(C=O)ccc1Oc1nc(Nc2ccc(F)cc2)nc(N(C)C)n1,53.2% and 45.4%
13,COc1cccc(NC(=O)c2ccc(NC(=O)CCl)s2)c1,5.63% (active)
14,Cc1ccc2nc(SCc3ccccc3F)n(-c3ccccc3)c(=O)c2c1,89.2%
15,Cn1cc(-c2cc3nc(-c4cn(C)c5ncc(Br)cc45)cc(N)n3n2)c2cc(F)ccc21,27%
16,COc1ccc(NC(=O)Cn2c(/C=C/c3cccc(OC)c3)nc3ccccc3c2=O)cc1,30.4%
17,O=C(N/N=C/c1c[nH]c2ccccc12)Nc1ccc(F)c(Cl)c1,9.25% (active)
18,O=C(NN1C(=O)/C(=C/C=C/c2ccc([N+](=O)[O-])o2)SC1=S)c1ccc([N+](=O)[O-])cc1,-61.4% (active)

# From PubChem BioAssay (NCI)
